This is an account of results in PubChem BioAssay (Tox21).

Where “and” joins values, the source holds several entries; their conditions need not be identical. Equal entries are not always repeated. Records with an inconclusive call do not appear. Calls of active or inactive are those of the source. Unless noted, calls come from the whole dose curve; as a rule, active = well fitted curve in the direction sought with a large enough effect in the repeat runs; inconclusive = weak or mixed curves; inactive = no such curve, though single readings can be large; an effect the other way counts as inactive or inconclusive.

The nature of assay [1]: qHTS assay to test for compound auto fluorescence at 535 nm (green) in HEK293 cells (AID 720680). Note: % is set by controls: 0 for no effect and ±100 for the full control effect.
Assay [2] in a line: qHTS assay to test for compound auto fluorescence at 460 nm (blue) in HEK293 cell free culture (AID 720681). Note: % is set by controls: 0 for no effect and ±100 for the full control effect. The method in brief: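 Blue fluorescence (Ex 405/Em 460 nm, triamterene-equivalent) was read immediately after pin transfer of compound or DMSO into medium (DMEM, 10% FBS) without cells.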
In general terms: In qHTS, concentration-response curves come from the screen itself.

Assay [3] can be described thus: qHTS assay to test for compound auto fluorescence at 535 nm (green) in HEK293 cell free culture (AID 720682). Note: % is set by controls: 0 for no effect and ±100 for the full control effect. Summed up: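 Steps: dispense DMEM/10% FBS into empty wells; pin in compound or DMSO; measure fluorescence at 485/535 nm. Values are fluorescein equivalents.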
Assay [4] is described as follows: qHTS assay to test for compound auto fluorescence at 590 nm (red) in HEK293 cell free culture (AID 720683). Note: % is set by controls: 0 for no effect and ±100 for the full control effect. The method in brief: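 Red-channel autofluorescence of compounds in culture medium (DMEM, 10% FBS), no cells, measured at 540/590 nm. Rose Bengal sodium is the reference fluorophore for equivalence.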
The nature of assay [5]: qHTS assay to test for compound auto fluorescence at 590 nm (red) in HepG2 cell free culture (AID 720684). Note: % is set by controls: 0 for no effect and ±100 for the full control effect. The method in brief: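 Steps: dispense MEM/10% FBS medium, no cells; pin compound or DMSO vehicle; read red channel, Ex/Em 540/590 nm. Output given as Rose Bengal sodium equivalents.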
Assay [6] is described as follows: qHTS assay to test for compound auto fluorescence at 460 nm (blue) in HepG2 cell free culture (AID 720685). Note: % is set by controls: 0 for no effect and ±100 for the full control effect. The method in brief:
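Compound (23 nL) or DMSO pinned into cell-free MEM with 10% FBS; blue fluorescence read at 405/460 nm excitation/emission, expressed as auto-fluorescence equivalency to triamterene.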

The nature of assay [7]: qHTS assay to test for compound auto fluorescence at 535 nm (green) in HepG2 cell free culture (AID 720686). Note: % is set by controls: 0 for no effect and ±100 for the full control effect.
The nature of assay [8]: qHTS assay for identifying genotoxic compounds that show differential cytotoxicity against isogenic chicken DT40 cell lines with known DNA damage response pathways - wild type cell line (AID 743012). Note: potency is the fitted concentration of half-maximal effect; nearly all actives have a fitted effect of over 60% in size. The method in brief:
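Wild-type DT40 cells (300/well) exposed to compounds for 40 hours at 37 C/5% CO2. Viability read by CellTiter-Glo luminescence after 30 min at room temperature.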

Assay [9] is described as follows: qHTS assay for identifying genotoxic compounds that show differential cytotoxicity against isogenic chicken DT40 cell lines with known DNA damage response pathways - Rev3 mutant cell line (AID 743014). Note: potency is the fitted concentration of half-maximal effect; nearly all actives have a fitted effect of over 55% in size.
Assay [10] in a line: qHTS assay for identifying genotoxic compounds that show differential cytotoxicity against isogenic chicken DT40 cell lines with known DNA damage response pathways - Rad54/Ku70 mutant cell line (AID 743015). Note: potency is the fitted concentration of half-maximal effect; nearly all actives have a fitted effect of over 60% in size.
Assay [11] is described as follows: qHTS assay to identify small molecule antagonists of the androgen receptor (AR) signaling pathway - cell viability counter screen (AID 743033; note: nearly all actives have a fitted effect of over 45% in size; note: potency is the fitted concentration of half-maximal effect).
Assay [12] can be described thus: qHTS assay to identify small molecule antagonists of the androgen receptor (AR) signaling pathway using the MDA cell line - cell viability counter screen (AID 743041; note: nearly all actives have a fitted effect of over 45% in size; note: potency is the fitted concentration of half-maximal effect). Summed up: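 Cells were plated at 3,000 per well and left 5 h. Compounds in DMSO were then pinned in, followed by R1881. After 16 h at 37C, CellTiter-Fluor fluorescence gave viability.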
Assay [13] in a line: qHTS assay to test for compound auto fluorescence at 460 nm (blue) in HepG2 cells (AID 720687). Note: % is set by controls: 0 for no effect and ±100 for the full control effect. The method in brief: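 Blue-channel autofluorescence (Ex/Em 405/460 nm, triamterene-equivalent) was measured after 1 hr compound exposure at 37 C, 5% CO2. Cells were HepG2, plated overnight at 37 C in MEM plus 10% FBS.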
Assay [14] is described as follows: qHTS assay to identify small molecule antagonists of the glucocorticoid receptor (GR) signaling pathway - cell viability counter screen (AID 720693). Note: nearly all actives have a fitted effect of over 55% in size. Note: potency is the fitted concentration of half-maximal effect.
For assay [15], the target named is Glucocorticoid receptor (Homo sapiens) (UniProt P04150). Put plainly: qHTS assay to identify small molecule agonists of the glucocorticoid receptor (GR) signaling pathway (AID 720691; active = well fitted activation curve with a large enough effect in the signal ratio in the repeat runs, not every such curve was filed as active; the % refers to the signal ratio; note: % is set by controls: 0 for no effect and ±100 for the full control effect). Conditions: GR-bla HeLa, beta-lactamase reporter ratio, 18 h; activation: at 62.4 µM (top of the series). Summed up:
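GR-bla HeLa cells carrying a GRE-driven beta-lactamase reporter, exposed to compounds for 18 h at 37 C. Reporter activation read as fluorescence after 2 h with LiveBLAzer B/G FRET substrate at room temperature.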

Assay [16] shares this target. As to the kind of experiment: qHTS assay to identify small molecule antagonists of the glucocorticoid receptor (GR) signaling pathway (AID 720692; active = well fitted inhibition curve with a large enough effect in the signal ratio in the repeat runs, not every such curve was filed as active; the % refers to the signal ratio; note: % is set by controls: 0 for no effect and ±100 for the full control effect). The method in brief: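 GR-bla HeLa cells carrying a GRE-driven beta-lactamase reporter received compound after 4 h plating, then dexamethasone (5 nM final). After 18 h at 37C, the FRET substrate was loaded for 2 h at room temperature and fluorescence read.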

Assay [17] deals with Androgen receptor (Homo sapiens) (UniProt P10275). As to the kind of experiment: qHTS assay to identify small molecule antagonists of the androgen receptor (AR) signaling pathway using the MDA cell line (AID 743042; note: nearly all actives have a fitted effect of over 55% in size; note: potency is the fitted concentration of half-maximal effect). Summed up:
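Antagonist mode: compounds plus R1881 agonist added to MDA-kb2 AR-luc cells, incubated 16 h at 37C. Luciferase reporter luminescence quantified, with multiplexed CellTiter-Fluor readout for cell viability.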

Assay [18] shares this target. Put plainly: qHTS assay to identify small molecule agonists of the androgen receptor (AR) signaling pathway (AID 743036; active = well fitted activation curve with a large enough effect in the signal ratio in the repeat runs, with a control signal flat, not every such curve was filed as active; the % refers to the signal ratio; note: % is set by controls: 0 for no effect and ±100 for the full control effect). Summed up:
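Reporter line: GeneBLAzer AR-UAS-bla-GripTite (HEK293). Steps: plate cells, 4 h rest, add compounds, 16 h at 37C, add LiveBLAzer B/G substrate, 2 h at RT, read fluorescence.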

Assay [19] shares this target. Put plainly: qHTS assay to identify small molecule antagonists of the androgen receptor (AR) signaling pathway (AID 743035; active = well fitted inhibition curve with a large enough effect in the signal ratio in the repeat runs, not every such curve was filed as active; the % refers to the signal ratio; note: potency is the fitted concentration of half-maximal effect). Summed up:
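HEK293 cells stably carrying UAS-beta-lactamase reporter, 2,000/well, given compounds plus R1881 agonist and incubated 16 h at 37C. LiveBLAzer B/G FRET substrate then added for 2 h at room temperature before fluorescence reading.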

The target is the same in assay [20]. As to the kind of experiment: qHTS assay to identify small molecule agonists of the androgen receptor (AR) signaling pathway using the MDA cell line (AID 743040; note: % is set by controls: 0 for no effect and ±100 for the full control effect; nearly all actives have a fitted effect of over 20% in size). Summed up:
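Cells plated, 5 h at 37C/0% CO2; compound or DMSO pinned; 16 h at 37C; ONE-Glo added; luminescence measured after 30 min at room temperature. Reporter line: MDA-kb2 with MMTV-luciferase responsive to AR and GR.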

Glucocorticoid receptor (Homo sapiens), sequence (P04150 whole entry, looked up): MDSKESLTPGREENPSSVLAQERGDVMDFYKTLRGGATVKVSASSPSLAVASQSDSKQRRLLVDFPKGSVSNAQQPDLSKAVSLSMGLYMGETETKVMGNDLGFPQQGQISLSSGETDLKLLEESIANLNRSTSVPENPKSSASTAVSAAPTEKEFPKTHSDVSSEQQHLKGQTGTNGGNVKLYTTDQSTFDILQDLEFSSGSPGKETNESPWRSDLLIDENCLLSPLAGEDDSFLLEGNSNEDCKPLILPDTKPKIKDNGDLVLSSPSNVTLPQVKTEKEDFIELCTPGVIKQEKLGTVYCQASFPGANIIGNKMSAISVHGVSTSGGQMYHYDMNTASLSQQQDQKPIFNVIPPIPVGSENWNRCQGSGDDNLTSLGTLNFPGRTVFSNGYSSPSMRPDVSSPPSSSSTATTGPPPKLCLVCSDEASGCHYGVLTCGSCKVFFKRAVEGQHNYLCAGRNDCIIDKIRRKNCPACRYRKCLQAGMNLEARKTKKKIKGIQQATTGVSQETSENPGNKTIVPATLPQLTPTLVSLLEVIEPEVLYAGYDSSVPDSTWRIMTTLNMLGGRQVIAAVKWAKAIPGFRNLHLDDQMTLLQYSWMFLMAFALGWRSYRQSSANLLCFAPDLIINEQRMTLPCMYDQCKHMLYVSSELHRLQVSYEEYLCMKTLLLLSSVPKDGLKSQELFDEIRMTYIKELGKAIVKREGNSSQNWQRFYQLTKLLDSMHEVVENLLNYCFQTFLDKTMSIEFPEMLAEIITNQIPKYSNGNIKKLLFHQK
Androgen receptor (Homo sapiens), sequence (P10275 whole entry, looked up): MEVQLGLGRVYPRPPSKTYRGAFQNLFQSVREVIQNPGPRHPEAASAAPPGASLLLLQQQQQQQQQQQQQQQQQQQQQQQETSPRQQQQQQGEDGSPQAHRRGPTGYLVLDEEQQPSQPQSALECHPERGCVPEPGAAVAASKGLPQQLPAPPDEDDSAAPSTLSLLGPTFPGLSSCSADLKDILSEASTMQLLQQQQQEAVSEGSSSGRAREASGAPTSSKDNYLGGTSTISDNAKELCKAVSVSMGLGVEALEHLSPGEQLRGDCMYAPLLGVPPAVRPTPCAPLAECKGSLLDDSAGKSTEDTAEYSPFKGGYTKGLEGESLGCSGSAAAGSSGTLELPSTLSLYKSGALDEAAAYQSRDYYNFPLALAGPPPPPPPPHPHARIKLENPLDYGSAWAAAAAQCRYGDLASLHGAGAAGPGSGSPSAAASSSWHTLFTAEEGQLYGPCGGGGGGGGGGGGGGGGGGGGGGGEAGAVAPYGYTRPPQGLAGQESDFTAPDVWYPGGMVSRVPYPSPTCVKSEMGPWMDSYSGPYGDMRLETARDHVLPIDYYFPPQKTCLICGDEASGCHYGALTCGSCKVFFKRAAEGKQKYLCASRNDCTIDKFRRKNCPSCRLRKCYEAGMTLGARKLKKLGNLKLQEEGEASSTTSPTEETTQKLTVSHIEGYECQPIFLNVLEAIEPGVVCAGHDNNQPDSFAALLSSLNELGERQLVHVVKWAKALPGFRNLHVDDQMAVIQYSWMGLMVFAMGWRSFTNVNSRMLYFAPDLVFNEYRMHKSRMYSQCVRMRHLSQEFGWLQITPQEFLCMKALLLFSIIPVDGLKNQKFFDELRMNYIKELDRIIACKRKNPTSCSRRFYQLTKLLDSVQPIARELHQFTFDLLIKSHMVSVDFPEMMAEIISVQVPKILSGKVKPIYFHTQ

Consider `CC(C)(c1cc(Br)c(O)c(Br)c1)c1cc(Br)c(O)c(Br)c1`, for which the Potency result in [1], in assay [2], in assay [3], in assay [4], in assay [5] and in [6] was “inactive” in each case. The Potency result in [7] and in assay [12] was “inactive” throughout. Also, the Potency is 57.9 µM (active) in assay [8]; 60.9 µM (active) and 64.9 µM (active) in assay [9]; 51.6 µM (active) in assay [10]; 54.8 µM (active) in assay [11].

Turning to `Cc1cc(Nc2ccc(O)cc2)ccc1N`, the Potency entry in [1], in assay [2], in assay [3], in assay [4], in assay [5] and in [7] was “inactive” in each case. In addition, the Potency result in [13], in assay [14] and in assay [11] was “inactive” in each case. Also, the Potency in [8] is 15.3 µM (active); in assay [9] it was 13.6 µM (active); in assay [10] it was 13.6 µM (active).

For the compound `O=C(O)Cc1ccc(OCCNC[C@H](O)c2ccccc2)cc1`, the Potency entry in assay [1], in [2], in assay [3], in [4], in assay [5] and in assay [7] was “inactive” throughout. In addition, the Potency entry in assay [13], in assay [15], in assay [16], in assay [14], in [11] and in assay [12] was “inactive” each time. In assay [17], the Potency entry was “inactive”.

Take `CN1CCN(C2Cc3ccccc3Sc3ccc(Cl)cc32)CC1` (stereo not given): the Potency result in assay [1], in assay [2], in assay [3], in assay [4], in [5] and in assay [7] was “inactive” in each case. The Potency entry in assay [13] and in assay [17] was “inactive” in each case. In addition, the Potency in [8] was 5.96 µM (active); in assay [9], 6.68 µM (active); in assay [10], 9.44 µM (active). In [18], the result was inactive.

With `O=C1c2c(O)ccc(O)c2C(=O)c2c(NCCNCCO)ccc(NCCNCCO)c21`, the fluorescence, % of fluorescein in assay [1] is 0.0058% [at 18.6 µM] (inactive). In addition, the results for the fluorescence, % of fluorescent control in assay [2] and in [4] were -0.133% [at 18.6 µM] (inactive) and -0.213% [at 18.6 µM] (inactive), respectively. Besides, the activity change in assay [3] is -0.248% [at 18.6 µM, hits give high values] (inactive). In [5], the fluorescence, % of Rose Bengal is -0.463% [at 18.6 µM] (inactive). Moreover, in [7], the fluorescence, % of fluorescein control was -0.22% [at 18.6 µM] (inactive). The Potency in [9] was 0.0101 µM (active); in assay [19], 0.512 µM (active); in [12], 9.43 µM (active); in [17] it was 5.07 µM (active).

In the case of `CCCOc1sc(C(=O)N2CCC(c3cc(CN)ccc3F)CC2)c(C)c1Br`, the Potency result in assay [1], in [2], in [3], in [4], in assay [5] and in assay [7] was “inactive” in each case. Also, the Potency result in [13] is “inactive”. Moreover, the Potency in assay [8] is 14.1 µM (active); in assay [9] it was 17.7 µM (active); in assay [10] it was 14.1 µM (active); in assay [11], 20 µM (active); in assay [12], 49.9 µM (active); in [17], 44.5 µM (active).

Turning to `CCC(C)(C)c1cc(O)c(C(C)(C)CC)cc1O`, the Potency result in assay [1], in assay [2], in [3], in assay [4], in assay [5] and in [7] was “inactive” each time. Moreover, the Potency result in assay [13], in [15], in assay [14], in assay [11], in assay [12] and in assay [17] was “inactive” each time. The Potency in assay [8] is 17.2 µM (active); in assay [9] it was 21.7 µM (active); in assay [10], 17.2 µM (active).

`CCN(CC)CCOc1ccc(C(O)(Cc2ccc(Cl)cc2)c2ccc(C)cc2)cc1` (stereo not given): the Potency result in assay [1], in assay [2], in assay [3], in assay [4], in [5] and in assay [7] was “inactive” each time. In addition, the Potency in [8] was 2.11 µM (active); in assay [9], 2.11 µM (active); in assay [10] it was 2.98 µM (active); in [11], 16.9 µM (active).

Regarding `CCCN(CCc1cccs1)[C@H]1CCc2c(O)cccc2C1`, the Potency result in [1], in [2], in assay [3], in [4], in assay [5] and in [7] was “inactive” each time. In addition, the Potency entry in assay [13], in assay [15], in assay [16], in assay [14], in assay [11] and in [20] was “inactive” throughout. The Potency result in assay [12] and in [17] was “inactive” in each case. For the same compound, the Potency is 18.8 µM (active) in assay [8], 26.6 µM (active) in assay [9] and 23.7 µM (active) in assay [10].

For `Cc1cc2c(C(C)C)c(O)c(O)c(C=O)c2c(O)c1-c1c(C)cc2c(C(C)C)c(O)c(O)c(C=O)c2c1O`, the Potency entry in [1], in assay [2], in [3], in assay [4], in assay [5] and in assay [7] was “inactive” each time. For the same compound, the Potency entry in assay [13] was “inactive”. Further, the Potency in assay [14] is 9.52 µM (active); in assay [9], 13.3 µM (active); in assay [10], 11.9 µM (active); in assay [11], 21.3 µM (active).
